We go through 25 molecules from PubChem BioAssay (Tox21).

Structures are written as SMILES. A number with no mark means an inactive call. Inconclusive results are not listed. Active and inactive are the calls of the source. Unless noted, calls come from the whole dose curve; as a rule, active = well fitted curve in the direction sought with a large enough effect in the repeat runs; inconclusive = weak or mixed curves; inactive = no such curve, though single readings can be large; an effect the other way counts as inactive or inconclusive.

Assay [1] is described as follows: qHTS assay to identify small molecule agonists of the hypoxia (HIF-1) signaling pathway - cell viability counter screen (AID 1224844; calls by dose curve; note: nearly all actives have a fitted effect of over 50% in size; note: potency is the fitted concentration of half-maximal effect). A digest of the protocol:
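Cytotoxicity was measured in parallel with the HRE-driven beta-lactamase readout: after 17 hrs of compound exposure at 37C, HRE-bla ME-180 cells received CellTiter-Glo and luminescence was recorded 30 min later.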

Assay [2] is described as follows: qHTS assay to identify small molecule agonists of H2AX (AID 1224845; active = well fitted activation curve with a large enough effect in the signal ratio in the repeat runs, not every such curve was filed as active; the % refers to the signal ratio). A digest of the protocol: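 Wild-type CHO-K1 cells, plated overnight, exposed 3hr at 37C to 15 concentrations (0.76% DMSO final). Lysed, then HTRF anti-pH2AX (S139) cryptate and anti-H2AX-d2 antibodies, 24 hr room temperature; 665/620 nm emission read.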
Assay [3] is described as follows: qHTS assay to identify small molecule agonists of the hypoxia (HIF-1) signaling pathway (AID 1224846; active = well fitted activation curve with a large enough effect in the signal ratio in the repeat runs, not every such curve was filed as active; the % refers to the signal ratio). The procedure, abridged:
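Compounds from the Tox21 10K library, dissolved in DMSO, are tested for induction of a hypoxia response element–controlled beta-lactamase reporter in ME-180 cells. Exposure lasts 17 hrs at 37C after a 5 hr settling period, followed by CCF4-AM FRET substrate.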

Assay [4] in a line: qHTS assay to identify small molecule agonists of H2AX - cell viability counter screen (AID 1224847; calls by dose curve; note: nearly all actives have a fitted effect of over 30% in size; note: potency is the fitted concentration of half-maximal effect; for activity change, negative = cytotoxicity: top concentration of the series differs between compounds). A digest of the protocol:
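CHO-K1 cells plated overnight at 37C, then exposed 3 h at 37C to compounds at 15 concentrations (0.76% DMSO final). Viability by CellTiter-Glo luminescence after 30 min at room temperature.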
In general terms: Quantitative high-throughput screening tests each substance at several concentrations.

Assay [5] in a line: qHTS assay to identify small molecule antagonists of the estrogen related receptor (ERR) signaling pathway from Tox21 library (AID 1224848). Note: nearly all actives have a fitted effect of over 50% in size. Note: potency is the fitted concentration of half-maximal effect. A digest of the protocol: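 Compounds dissolved in DMSO are pin-transferred onto ERR reporter cells (2,000 per well) that have settled for 6 h at 37 C. Plates then incubate 18 h at 37 C before ONE-Glo luciferase reagent and a luminescence read 30 min later.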

The nature of assay [6]: qHTS assay to identify small molecule agonists of the estrogen related receptor (ERR) signaling pathway from Tox21 library (AID 1224849; calls by dose curve; note: nearly all actives have a fitted effect of over 15% in size). As to conditions: ERR reporter cell line, ONE-Glo luciferase, 18 h; at 92.4 µM (top of the series) unless noted. The procedure, abridged: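 Cells carrying the ERR reporter were plated and allowed to settle for 6 h, exposed to library compounds for 18 h at 37 C, then lysed with ONE-Glo and luminescence measured.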

Assay [7] is described as follows: qHTS RealTime-Glo MT Cell Viability Assay in HepG2 cells - 24 hour (AID 1224867). Note: nearly all actives have a fitted effect of over 50% in size. A digest of the protocol: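 Cells + NanoLuc/prosubstrate dispensed (600 cells/well) → 5 h at 37 C/5% CO2 → compounds in DMSO transferred → 40 h incubation at 37 C, luminescence read at 0, 8, 16, 24, 32, 40 h.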
The nature of assay [8]: qHTS RealTime-Glo MT Cell Viability Assay in HEK293 cells - 32 hour (AID 1224868). For activity change, negative = cytotoxic: top concentration of the series differs between compounds. Note: nearly all actives have a fitted effect of over 50% in size. Note: potency is the fitted concentration of half-maximal effect. A digest of the protocol: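 Tox21 10K qHTS, HEK293, 600 cells/well, RealTime-Glo reagent co-dispensed with cells; 5 h preincubation, compound by pintool, 37 C, luminescence at 0–40 h.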
Assay [9] in a line: A CellTox Green Cytotoxicity Assay to monitor cytotoxicity in HEK293 cells - 0 hour (AID 1224869). Note: nearly all actives have a fitted effect of over 50% in size. The procedure, abridged:
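Cells (HEK293, 600/well) and dye reagent are dispensed together. After 5 h at 37 C, 23 nL compound is pinned in. Plates stay at 37 C for 40 h with fluorescence read at 0h, 8h, 16h, 24h, 32h and 40h.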

The nature of assay [10]: qHTS RealTime-Glo MT Cell Viability Assay in HepG2 cells - 40 hour (AID 1224870). Note: nearly all actives have a fitted effect of over 50% in size. Note: potency is the fitted concentration of half-maximal effect. A digest of the protocol:
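HepG2 cells (600/well) mixed with RealTime-Glo MT reagent, settled 5 h at 37 C/5% CO2 before compound addition. Nonlytic NanoLuc luminescence from viable-cell prosubstrate reduction read repeatedly during 40 h treatment at 37 C.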
% is set by controls: 0 for no effect and ±100 for the full control effect.

Consider `NCCCN1CCOCC1`, for which the Potency entry in assay [1], in assay [2], in assay [3], in assay [4], in assay [5] and in [7] was “inactive” in each case. The Potency result in assay [8], in assay [9] and in [10] was “inactive” throughout. Also, the activity change, positive = activation in assay [6] was 6.49%.
For `CC[N+](C)(CC)CCOC(=O)C(O)(c1ccccc1)C1CCCCC1` (stereo not given), the Potency result in [1], in assay [2], in assay [3], in assay [4], in [5] and in assay [7] was “inactive” throughout. The Potency entry in assay [8], in [9] and in [10] was “inactive” throughout.
As to `CCCCCCCC/C=C\CCCCCCCC(=O)OCC`, the Potency result in [1], in assay [2], in assay [3], in [4], in [5] and in assay [8] was “inactive” throughout. Moreover, the Potency entry in [9] and in assay [10] was “inactive” throughout. For the same molecule, the activity change, positive = activation in assay [6] was -11.5%.
In the case of `CC(CSC(=O)c1ccccc1)C(=O)N1C[C@@H](Sc2ccccc2)C[C@H]1C(=O)O` (stereo not given in full), the values for the activity change, negative = cytotoxicity in [1] and in assay [4] were -3.08% [at 15.8 µM] and 1.45% [at 31.6 µM], respectively. The activation (H2AX phosphorylation) in assay [2] was 0.449% [at 31.6 µM]. Moreover, in assay [3], the activation is 0.628% [at 15.8 µM]. In addition, the activity, negative = inhibition in assay [5] is -0.558% [at 19 µM]. In assay [6], the activity change, positive = activation was -0.059% [at 19 µM]. The results for the activity change, negative = cytotoxic in assay [8] and in assay [10] were -4.06% [at 15.8 µM] and 2.68% [at 15.8 µM], respectively. In addition, in [9], the cytotoxicity was -0.576% [at 15.8 µM].
On to `C1CCCNCCC1`, for which the Potency result in assay [1], in [2], in [3], in assay [4], in assay [5] and in assay [7] was “inactive” throughout. For the same molecule, the Potency entry in assay [8], in [9] and in assay [10] was “inactive” in each case. The activity change, positive = activation in assay [6] is -2.25%.
As for `O=C(OCCCCCCOC(=O)c1ccccc1)c1ccccc1`, the Potency result in assay [1], in assay [2], in assay [3], in [4], in assay [5] and in [7] was “inactive” each time. Further, the Potency entry in assay [9] and in assay [10] was “inactive” throughout. For the same molecule, in assay [6], the activity change, positive = activation was 1.59%.
With `O=C1[C@H]2CCCC[C@H]2C(=O)N1CCCCN1CCN(c2nsc3ccccc23)CC1`, the Potency entry in [1], in assay [2], in assay [3], in [4], in [7] and in assay [9] was “inactive” throughout. The Potency result in assay [10] is “inactive”. The Potency in assay [5] is 26.6 µM (active).
Turning to `COC(C)OC`, the Potency entry in assay [1], in assay [2], in assay [3], in assay [4], in [5] and in assay [7] was “inactive” each time. The Potency entry in assay [8], in [9] and in [10] was “inactive” throughout. Also, the activity change, positive = activation in [6] is -2.66%.
Take `COC(C)(C)CCO`: the Potency entry in assay [1], in assay [2], in assay [3], in assay [4], in [5] and in [7] was “inactive” throughout. The Potency entry in [8], in assay [9] and in assay [10] was “inactive” in each case. Further, the activity change, positive = activation in assay [6] is 3.52%.
On to `O=C(O)c1ccc(S(=O)(=O)O)cc1C(=O)O`, for which the Potency entry in [1], in assay [2], in assay [3], in assay [4], in assay [5] and in assay [7] was “inactive” each time. Further, in assay [10], the Potency entry is “inactive”. Besides, in [6], the activity change, positive = activation was -2.89%.
For `C[C@@H]1C[C@H]2O[C@@]3(O[C@@H]2C(C)(C)O)[C@H](O)[C@@]2(C)[C@@H]4CC[C@H]5C(C)(C)[C@@H](O[C@@H]6OC[C@@H](O)[C@H](O)[C@H]6O)CC[C@@]56C[C@@]46CC[C@]2(C)[C@@H]13`, the Potency result in [1], in [2], in assay [3], in assay [4], in assay [5] and in assay [7] was “inactive” throughout. For the same molecule, the Potency result in assay [8], in assay [9] and in [10] was “inactive” each time.
`CCN(CC)CCNc1ccc(CNC=O)c2sc3ccc(OC)cc3c(=O)c12`: the Potency in assay [1] is 24.5 µM (active); in assay [5] it was 2.73 µM (active); in [8], 17.4 µM (active); in assay [10], 17.4 µM (active). Also, the Potency result in assay [2], in assay [3], in assay [4] and in assay [9] was “inactive” each time. In addition, the activity change, positive = activation in assay [6] is -41.1%.
Take `Nc1c(CC(=O)O)cccc1C(=O)c1ccc(Br)cc1`: the Potency result in assay [1], in assay [2], in assay [3], in [4], in assay [7] and in assay [8] was “inactive” in each case. Further, the Potency result in assay [9] and in assay [10] was “inactive” throughout.
Regarding `Nc1ccc(S(=O)(=O)Nc2ccccc2)cc1`, the Potency entry in assay [1], in assay [2], in [3], in assay [4], in [7] and in [8] was “inactive” throughout. Further, the Potency entry in [9] and in assay [10] was “inactive” throughout.
In the case of `CC(=O)NO`, the Potency entry in [1], in assay [2], in [3], in [4], in assay [7] and in assay [8] was “inactive” each time. Further, the Potency entry in assay [9] and in [10] was “inactive” in each case.
As for `O=C(O)c1ccco1`, the Potency result in assay [1], in assay [2], in assay [3], in assay [4], in assay [7] and in assay [8] was “inactive” throughout. For the same molecule, the Potency result in assay [9] and in [10] was “inactive” throughout.
With `CCOC(=O)C(O)c1ccccc1` (stereo not given), the Potency entry in assay [1], in assay [2], in assay [3], in [4], in [5] and in [7] was “inactive” throughout. Moreover, the Potency result in [10] was “inactive”.
For the molecule `CCCCCCCCCOS(=O)(=O)O`, the Potency result in assay [1], in assay [2], in [3], in assay [4], in assay [7] and in assay [8] was “inactive” throughout. The Potency entry in [9] and in assay [10] was “inactive” each time.
Take `C=CC1CC2C=CC1C2` (stereo not given): the Potency result in [1], in [2], in assay [3], in assay [4], in assay [7] and in assay [8] was “inactive” in each case. The Potency entry in assay [9] and in assay [10] was “inactive” each time.
On to `CCCC(=O)Nc1ccc(O)c(C(C)=O)c1`, for which the Potency entry in assay [1], in [2], in [3], in assay [4], in assay [7] and in assay [8] was “inactive” each time. The Potency entry in [9] and in [10] was “inactive” each time.
Take `CCO[Si](CCCCl)(OCC)OCC`: the Potency result in [1], in [2], in assay [3], in [4], in assay [7] and in assay [8] was “inactive” throughout. For the same molecule, the Potency entry in [9] and in assay [10] was “inactive” each time.
On to `CC(=O)[O][Al]`, for which the Potency result in [1], in [2], in assay [3], in assay [4], in assay [5] and in assay [10] was “inactive” throughout.
Regarding `COc1ccc(-c2nc3ccc(C4=NNC(=O)CC4C)cc3[nH]2)cc1` (stereo not given), the Potency entry in [1], in assay [2], in [3], in [4], in [5] and in assay [7] was “inactive” each time. Moreover, the Potency entry in [9] and in [10] was “inactive” throughout.
For the molecule `O=[N+]([O-])c1cccc(S(=O)(=O)O)c1`, the Potency result in assay [1], in [2], in [3] and in [10] was “inactive” in each case. Besides, the Potency in assay [4] is 45.7 µM (active); in assay [5] it was 27.7 µM (active); in assay [8], 22.2 µM (active).
Take `CCCCCCCCO[C@@H]1O[C@H](CO)[C@@H](O)[C@H](O)[C@H]1O`: the Potency result in assay [1], in assay [2], in assay [3], in assay [4], in assay [7] and in assay [8] was “inactive” in each case. The Potency result in [9] and in assay [10] was “inactive” throughout.
